Laboratory results: PubChem BioAssay (NCI)
Several values for one entry are separate records, joined by “and”; a condition that tells them apart may be missing. Equal values may be shown once. About 79,000 compounds went through this panel and 15% of them were active in at least one assay; those are over-represented in the sample as a whole. Activity calls are given as the source filed them. No stated cut-off is given here; in the data, active means growth inhibition above about 70%; inactive means the rest.

assay: NCI Yeast Anticancer Drug Screen. Data for the bub3 strain (AID 167); conditions: S. cerevisiae bub3 mutant strain, at 50.0 µM, stronger effect = higher value
Experimental: Growth inhibition of yeast strains with defined genetic alterations is measured as a screen for potential anti-cancer activity. Selected strains with alterations in DNA damage repair or cell cycle control were exposed to compounds and growth inhibition was measured relative to vehicle treated controls. The strain used in this assay is bub3

Compound | growth inhibition
COC(=O)c1ccc(NC(=O)O/N=C(\Cl)C(C)C)cc1 | 34.1% (inactive)
N#CC(=S)Nc1ccc(F)cc1 | 10.9% (inactive)
CC(C)C1OC(N)=C(C#N)C1(C#N)C#N (stereo not given) | -19% (inactive)
NC(=S)NS(=O)(=O)c1ccc(N)cc1 | -16.4% (inactive)
Cc1ccc2c(/C=C/c3ccc(N(C)C)cc3)ccc(C(C)C)cc1-2 | -22.2% (inactive)
CCOC(=O)CC(=O)c1ccccc1 | 13.8% (inactive) and -12.7% (inactive)
C=C1C(=O)O[C@@H]2C[C@@]3(C)CC(=O)C=C(C)[C@@H]3C[C@H]12 | 15.8% (inactive)
CNC(=S)/C(=N\Nc1nc[nH]c1C(N)=O)C(N)=S | 15.1% (inactive)
CC(=N/N=C/c1ccccn1)/C(C)=N/N=C(C)/C(C)=N/N=C(C)/C(C)=N/N=C(C)/C(C)=N\N=C\c1ccccn1 | 8.15% (inactive)
Clc1c(Cl)c(Cl)c2nn(C3CCCO3)nc2c1Cl (stereo not given) | 12.1% (inactive)
COC(=O)C(C(=O)C(=O)NC1Nc2ccc(C)cc2S1)c1nc2ccc(Cl)cc2[nH]c1=O (stereo not given) | 13.2% (inactive)
CCCCCCCCCC(=O)CC(=O)c1c(O)cc(O)cc1O | 31.8% (inactive)
COC(=O)C1CCC(=O)N1CN(C(C)=O)c1cccc(O)c1 (stereo not given) | -15.7% (inactive)
[O-]c1ccccc1/C=N/C(/N=C/c1ccccc1[O-])c1ccccc1O.[O-]c1ccccc1/C=N/C(/N=C/c1ccccc1[O-])c1ccccc1O.[Zr+4] | 14.2% (inactive)
COc1cc(C)c2c(c1C=O)Oc1c(c(C)c(O)c3c1C(O)OC3=O)OC2=O (stereo not given) | -4.85% (inactive)
COc1cc(N(CCC#N)CCC#N)ccc1/C(N=Nc1ccc(Cl)cc1)=N/NC(=O)c1cc(Br)ccc1O | 17.8% (inactive)
CNC(=S)c1nnsc1N | 6.3% (inactive)
CCC(=O)C(CC)c1cccc(OC)c1 (stereo not given) | 9.55% (inactive)
Cc1ccc(C)c(NC(=O)/C(=N\N)C(c2cnc3ccc([N+](=O)[O-])cc3n2)[N+](=O)[O-])c1 (stereo not given) | 32.2% (inactive)
COc1ccc(N=C(C)C(C)=Nc2ccc(OC)cc2)cc1 | 11.6% (inactive)

Compound | growth inhibition
CCO/C=N\C1=C(C#N)SC2=N/C(=C\c3ccc(OC)cc3)C(=O)N21 | -2.1% (inactive)
Cn1c2c(c3ccccc3c1=O)C(=O)c1ccccc1-2 | 7.7% (inactive)
Cc1ccc(-c2noc(C)n2)cc1 | 4% (inactive)
CC(C)Cc1ccc(C(C)C(=O)O)cc1 (stereo not given) | -26.1% (inactive)
N#Cc1c(N)oc(-c2cccc([N+](=O)[O-])c2)c1C#N | -6.3% (inactive)
COc1cc2oc3c(c(=O)c2c(O)c1/C=C/C(C)C)CCC(C)(C)Oc1cc(O)ccc1-3 | 39.5% (inactive)
COC(=O)c1nc(Br)cnc1N | 4% (inactive)
Cc1ccc2c(sc(-c3ccc4c(c3)sc(-c3ccc5c(c3)sc(-c3ccc(N(C)C)cc3)[n+]5C)[n+]4C)[n+]2C)c1S(=O)(=O)O (tested in a mixture with another compound) | 35% (inactive)
COc1ccc(-c2nc3ccccc3c(=S)n2OC(C)=O)cc1 | 90.2% (active)
COC(=O)C(=O)C(C(=O)C(=O)Nc1ccccc1C(C)=O)c1nc2ccc(C(=O)c3ccccc3)cc2[nH]c1=O (stereo not given) | 5.25% (inactive)
COc1cc2c(cc1C1COc3cc4occc4cc3C1=O)OCO2 (stereo not given) | -4.45% (inactive)
CC1OC(Oc2c(-c3cc(O)c(O)c(O)c3)oc3cc(O)cc(O)c3c2=O)C(O)C(O)C1O (stereo not given) | -21.2% (inactive)
NC(N)=Nc1ccc(CC(N)C(=O)O)cc1 (stereo not given) | -3.8% (inactive)
C[C@@H]1CC[C@H]2C(C)(C)[C@H]3C[C@@]12CC[C@@]3(C)O | 11.8% (inactive)
CC(C)CCCC(C)[C@H]1CC[C@H]2[C@@H]3CC[C@H]4C[C@@H](CCC=C(c5cc(Cl)c(O)c(C(=O)O)c5)c5cc(Cl)c(O)c(C(=O)O)c5)CC[C@]4(C)[C@H]3CC[C@]12C (stereo not given in full) (tested in a mixture with another compound) | 10.7% (inactive)
O=C(/C=C(\[O-])c1ccccc1)CCCCCCC(=O)/C=C(\[O-])c1ccccc1.O=C(/C=C(\[O-])c1ccccc1)CCCCCCC(=O)/C=C(\[O-])c1ccccc1.O=C(/C=C(\[O-])c1ccccc1)CCCCCCC(=O)/C=C(\[O-])c1ccccc1.[Y+3].[Y+3] | 15.4% (inactive)
Cc1cc(N(CCC#N)CCC#N)ccc1/C=N/NC(=O)c1cc(Cl)ccc1O | -23.7% (inactive)
Fc1ccc(Nc2nc(Cl)c3[nH]cnc3n2)cc1Cl | 32.6% (inactive)
CCOc1cc2c(cc1O)C=C[C@@H]1[C@@H]2CC[C@]2(C)[C@@H](O)CC[C@@H]12 | 18.7% (inactive)
Clc1ccc(C2NN=C3c4ccccc4OCC32)cc1 (stereo not given) | 1.3% (inactive)
